Out of some 5,500 compounds screened, about 2,000 (36%) were called active. Roughly 18% stayed inconclusive and do not appear here. Cut-off read from the data, not from the text of the source: active = normalized growth mostly below about 0.91 (no sharp cut-off); inconclusive = no clear call, values can overlap the other calls; inactive = mostly above about 0.92. This is one part of the list.
Experiment: chemical genetic growth profiling, strain panel (AID 1159580);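 note: tested at 20 µM; growth read once vehicle control cultures reached saturation at 30 °C; 1 = growth at the plate median or of vehicle wells; lower values mean less growth of the strain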
Conditions: S. cerevisiae deletion strains, growth OD
[1] = locus YPL055C, strain LGE1, stronger effect = lower value
[2] = locus YPL241C, strain CIN2, stronger effect = lower value

Measured: normalized growth

CC(C)NC(C)Cc1ccc(I)cc1 (stereo not given)
inactive: locus YAL013W, strain DEP1, stronger effect = lower value 0.999 | locus YAL040C, strain CLN3, stronger effect = lower value 1.01 | locus YCL061C, strain MRC1 (second series), stronger effect = lower value 1.01 | locus YDR150W, strain NUM1, stronger effect = lower value 1.01 | locus YDR363W, strain ESC2, stronger effect = lower value 0.995 | locus YER002W, strain NOP16, stronger effect = lower value 1 | locus YNL175C, strain NOP13, stronger effect = lower value 1.01 | locus YNL197C, strain WHI3, stronger effect = lower value 1.01 | locus YNL224C, strain SQS1, stronger effect = lower value 1 | locus YNL322C, strain KRE1, stronger effect = lower value 1 | locus YOR083W, strain WHI5 (second series), stronger effect = lower value 0.998 | [1] 0.991 | [2] 1.02

COC(=O)CC1C(C)(C)C(=O)C2CC3(O)C4=CC(=O)OC(c5ccoc5)C4(C)CCC3C1(C)C2=O (stereo not given)
inactive: locus YBR021W, strain FUR4, stronger effect = lower value 1 | locus YBR229C, strain ROT2, stronger effect = lower value 1 | locus YCL029C, strain bik1, stronger effect = lower value 0.983 | locus YDL035C, strain GPR1, stronger effect = lower value 1.01 | locus YDL074C, strain BRE1, stronger effect = lower value 1 | locus YDL101C, strain DUN1, stronger effect = lower value 1 | locus YDL185W, strain tfp1, stronger effect = lower value 0.981 | locus YDL192W, strain arf1, stronger effect = lower value 0.99 | locus YDR101C, strain arx1, stronger effect = lower value 0.997 | locus YDR162C, strain NBP2, stronger effect = lower value 1.02 | locus YDR318W, strain mcm21, stronger effect = lower value 0.977 | locus YDR388W, stronger effect = lower value 0.982 | locus YDR502C, strain sam2, stronger effect = lower value 0.992 | locus YER110C, stronger effect = lower value 0.983 | locus YER155C, strain BEM2, stronger effect = lower value 1 | locus YER167W, strain BCK2, stronger effect = lower value 1.01 | locus YGL078C, strain dbp3, stronger effect = lower value 0.982 | locus YGL086W, strain mad1, stronger effect = lower value 0.993 | locus YGL248W, strain PDE1, stronger effect = lower value 1 | locus YGR135W, strain pre9, stronger effect = lower value 0.985 | locus YGR252W, strain gcn5, stronger effect = lower value 0.906 | locus YHR030C, strain SLT2, stronger effect = lower value 1.01 | locus YHR079C, strain IRE1 (second series), stronger effect = lower value 0.977 | locus YHR094C, strain hxt1, stronger effect = lower value 0.985 | locus YHR129C, strain ARP1, stronger effect = lower value 1 | locus YHR200W, strain rpn10, stronger effect = lower value 0.986 | locus YIL066C, strain RNR3, stronger effect = lower value 1.01 | locus YIL073C, strain SPO22, stronger effect = lower value 1.03 | locus YIL125W, strain kgd1, stronger effect = lower value 0.984 | locus YIR030C, strain dcg1, stronger effect = lower value 0.989 | locus YJL095W, strain BCK1, stronger effect = lower value 1.02 | locus YJL134W, strain LCB3, stronger effect = lower value 1 | locus YJL168C, strain set2, stronger effect = lower value 0.982 | locus YJL187C, strain SWE1 (second series), stronger effect = lower value 1 | locus YJR043C, strain POL32, stronger effect = lower value 0.997 | locus YKL009W, strain mrt4, stronger effect = lower value 0.989 | locus YKL068W, stronger effect = lower value 0.993 | locus YKL085W, strain MDH1 (second series), stronger effect = lower value 0.991 | locus YKL085W, strain MDH1, stronger effect = lower value 0.991 | locus YKR001C, strain vps1, stronger effect = lower value 0.97 | locus YLR039C, strain RIC1, stronger effect = lower value 1.05 | locus YLR058C, strain SHM2, stronger effect = lower value 1 | locus YLR102C, strain apc9, stronger effect = lower value 0.988 | locus YLR262C, strain YPT6, stronger effect = lower value 1.13 | locus YLR268W, strain sec22, stronger effect = lower value 0.977 | locus YLR342W, strain FKS1 (second series), stronger effect = lower value 0.992 | locus YLR371W, strain rom2, stronger effect = lower value 0.986 | locus YLR418C, strain cdc73, stronger effect = lower value 0.966 | locus YML016C, strain PPZ1, stronger effect = lower value 1 | locus YML032C, strain rad52, stronger effect = lower value 0.982 | locus YML124C, strain tub3, stronger effect = lower value 0.988 | locus YMR078C, strain ctf18, stronger effect = lower value 0.991 | locus YMR223W, strain ubp8, stronger effect = lower value 0.992 | locus YMR307W, strain GAS1, stronger effect = lower value 0.985 | locus YNL067W, strain RPL9B, stronger effect = lower value 1.01 | locus YNL128W, strain TEP1, stronger effect = lower value 1.01 | locus YNL233W, strain BNI4, stronger effect = lower value 1.01 | locus YNL250W, strain rad50, stronger effect = lower value 0.986 | locus YNL271C, strain bni1, stronger effect = lower value 0.979 | locus YNL298W, strain CLA4, stronger effect = lower value 0.982 | locus YNL307C, strain MCK1, stronger effect = lower value 0.986 | locus YNR052C, strain pop2, stronger effect = lower value 0.978 | locus YOL012C, strain htz1 1.11 | locus YOL147C, strain pex11, stronger effect = lower value 0.983 | locus YOR061W, strain CKA2, stronger effect = lower value 1.01 | locus YOR069W, strain VPS5, stronger effect = lower value 1 | locus YOR136W, strain idh2, stronger effect = lower value 0.978 | locus YOR144C, strain elg1, stronger effect = lower value 0.985 | locus YOR184W, strain ser1, stronger effect = lower value 0.992 | locus YOR316C, strain cot1, stronger effect = lower value 0.991 | [1] 0.994 | [2] 1 | locus YPR119W, strain clb2, stronger effect = lower value 0.999 | locus YPR141C, strain kar3, stronger effect = lower value 0.99 | locus YPR163C, strain tif3, stronger effect = lower value 0.982 | locus YPR167C, strain met16, stronger effect = lower value 0.985 | strain wtn01, stronger effect = lower value 0.99

— PubChem BioAssay AID1159580 (chemical genetic matrix, 2015)
